# Assay results published in PubChem BioAssay AID651650 (Sanford-Burnham Center for Chemical Genomics, 2012).
# Biological target: Neuropilin-1 (Homo sapiens) (UniProt O14786)
# Experiment: NRP-1 b1b2 CendR peptide binding inhibitors, dose response, biochemical, FP and AlphaScreen panel (AID 651650)
# Conditions: NRP-1 b1b2 / RPARPAR peptide binding, FP or AlphaScreen; run 1, at 100 µM (top of the series)
# Neuropilin-1 (Homo sapiens), sequence (O14786 whole entry, looked up): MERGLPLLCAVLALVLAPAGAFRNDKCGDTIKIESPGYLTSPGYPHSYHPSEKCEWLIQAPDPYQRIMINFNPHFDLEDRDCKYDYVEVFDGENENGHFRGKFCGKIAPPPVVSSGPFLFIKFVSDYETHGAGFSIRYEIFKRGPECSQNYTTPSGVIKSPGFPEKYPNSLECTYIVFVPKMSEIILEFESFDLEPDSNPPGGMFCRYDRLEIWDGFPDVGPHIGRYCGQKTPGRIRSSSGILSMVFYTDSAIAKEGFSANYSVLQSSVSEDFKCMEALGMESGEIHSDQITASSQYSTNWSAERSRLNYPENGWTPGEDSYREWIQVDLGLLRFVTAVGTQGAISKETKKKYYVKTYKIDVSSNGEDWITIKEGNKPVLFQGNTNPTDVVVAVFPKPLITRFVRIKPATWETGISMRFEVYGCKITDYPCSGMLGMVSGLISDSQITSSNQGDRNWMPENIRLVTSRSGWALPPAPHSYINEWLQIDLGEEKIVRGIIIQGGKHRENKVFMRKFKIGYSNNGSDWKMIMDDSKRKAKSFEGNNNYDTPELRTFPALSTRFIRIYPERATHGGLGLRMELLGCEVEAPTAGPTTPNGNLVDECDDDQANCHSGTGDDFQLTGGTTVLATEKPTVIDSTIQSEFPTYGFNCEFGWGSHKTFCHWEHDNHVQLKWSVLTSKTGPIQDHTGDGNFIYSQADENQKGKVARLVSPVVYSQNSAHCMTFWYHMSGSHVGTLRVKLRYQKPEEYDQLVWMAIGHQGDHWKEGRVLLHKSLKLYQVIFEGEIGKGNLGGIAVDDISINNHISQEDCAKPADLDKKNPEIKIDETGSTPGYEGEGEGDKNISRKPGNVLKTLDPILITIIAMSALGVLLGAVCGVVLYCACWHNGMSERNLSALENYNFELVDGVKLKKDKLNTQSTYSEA
row,SMILES,inhibition [%]
1,COc1cccc(OCCNC(=O)Nc2cc(F)c(F)cc2Cl)c1,54.1
2,Cc1cc(C)n(-c2nnc3n2N=C(c2c[nH]c4ccccc24)CS3)n1,2.19
3,C=CCNC(=O)c1onc(CSc2ccc(F)c(F)c2)c1C(=O)NCC=C,38.7
4,CCOC(=O)Cc1ccc(NS(=O)(=O)c2ccc(SC)cc2)cc1,19.4
5,C=CCN(CC=C)C(=O)C1CC(=O)N(c2ccc(Br)cc2)C1 (stereo not drawn),-4.22
6,Cc1ccc(NC(=O)c2ccc3c(c2)S(=O)(=O)c2ccccc2C3=O)cc1S(=O)(=O)N1CCOCC1,26.3
7,Cc1nc(SCc2ccc(C(=O)O)cc2)nc2c1CCCC2,41.7
8,CCN(CC)C(=O)c1cccc(-c2csc(C(NC(C)=O)c3cccc(OC)c3)n2)c1 (stereo not drawn),18.7
9,CSCCC(NC(=O)c1ccc(Cl)cc1Cl)C(=O)NCC(c1cccs1)N(C)C (stereo not drawn),31.9
10,COc1ccccc1C(=O)NC(=O)CSc1nncn1C,30.4
11,Cc1ccc(C(=O)OCC(=O)c2ccc(Cl)s2)s1,32
12,COc1ccc(-c2csc(Nc3cccnc3)n2)cc1,47.6
13,CC(C)C1=C2CCCCC2NC(=O)N1 (stereo not drawn),32.2
14,O=C(COC(=O)C1CC(=O)N(Cc2ccccc2)C1)Nc1ccccc1F (stereo not drawn),56.9
15,COc1cccc(N2[C@@H](CC(C)=O)c3ccc(/C=C/C(C)=O)cc3S2(=O)=O)c1,10.9
16,Cc1cc2cc(CNC(=O)c3ccc(S(=O)(=O)N4CCOCC4)cc3)ccc2n1C,18.3
17,Cc1ccc(NC=C(S(=O)(=O)c2ccccc2)S(=O)(=O)c2ccccc2)cc1,-22.8
18,CN1CCC(=NNC(=O)c2ccco2)CC1,17.4
